Compound activity as filed in PubChem.
Shown are actives, neighbours in structure and some others; about 8.1% of the full set was active somewhere.
ELG1 DNA repair: qHTS screen for small molecules that inhibit ELG1-dependent DNA repair in human embryonic kidney (HEK293T) cells expressing luciferase-tagged ELG1; actives 2.3% (n = 330,000); Potency, µM (series often up to 46.1 µM), inactives show at the top dose activity change, negative = inhibition, hits mostly inhibitors; HEK293T ELG1-luciferase reporter, luminescence, 16 h; DNA damage induced by 5-fluorouridine; AID 504467, 2011; also: % is scaled to controls: 0 for no effect and ±100 for the full control effect; nearly all actives have a fitted effect of over 55% in size
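DMSO vehicle served as the neutral condition. Each well held 2,000 cells given 5-fluorouridine plus compound; after 16 hr at 37 °C/5% CO2, ONE-Glo was added and luciferase measured 30 min later.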
KB-V1 cytotox: qHTS assay for MDR1-selective chemotherapeutics: Primary screen using the drug-selected MDR subline cells KB-V1; KB-V1 MDR cells viability, CellTiter-Glo, 72 h; Potency, µM (doses to about 46.1 µM), usual class: cytotoxic; actives 3.4% (n = 400,000); also: % is scaled to controls: 0 for no effect and ±100 for the full control effect; nearly all actives have a fitted effect of over 60% in size
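qHTS viability screen in drug-selected KB-V1 MDR cells: 72 h compound treatment at 37 degrees C, ATP luminescence end point.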
SW480 rerep: A quantitative high throughput screen for small molecules that induce DNA re-replication in SW480 colon adenocarcinoma cells. SW480 DNA re-replication, Hoechst DNA content imaging, 48 h. Potency, µM (doses to about 46.1 µM), for inactives: at the highest dose re-replication activation, actives largely listed as activators. actives 1.8% (n = 340,000); also: % of control where 0% means no effect; nearly all actives have a fitted effect of over 55% in size
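DNA re-replication was detected as more nuclei of elevated Hoechst intensity after 48 hr exposure to compound (23 nL pinned per well of 250 cells).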
MCF10A rerep: A quantitative high throughput screen for small molecules that induce DNA re-replication in MCF 10a normal breast cells. actives 2.9% (n = 350,000). Potency, µM (highest dose often 46.1 µM), inactives show at the highest dose activity, positive = re-replication, hits mostly activators. MCF 10A DNA re-replication, Hoechst nuclear intensity, 48 h; also: % of control where 0% means no effect; nearly all actives have a fitted effect of over 50% in size
KB-3-1 tox: qHTS assay for MDR1-selective chemotherapeutics: Primary screen using the parental adenocarcinoma cell KB-3-1; KB-3-1 viability, CellTiter-Glo ATP luminescence, 72 h; actives 1.4% (n = 400,000); Potency, µM (top dose mostly 46.1 µM), actives largely listed as cytotoxic; also: % is scaled to controls: 0 for no effect and ±100 for the full control effect; nearly all actives have a fitted effect of over 60% in size
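Parental KB-3-1 adenocarcinoma cells in phenol-red-free DMEM with 10% FBS were pin-treated with compounds at several concentrations, incubated 72 h at 37 °C, and viability read by CellTiter-Glo luminescence; concentration-effect curves were fitted after normalization.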
Active calls of the source: *. Calls follow the shape of the dose curve; as a rule, active = well fitted curve in the direction sought with a large enough effect; inconclusive = small, poorly fitted or top-dose-only effect, or another doubt; inactive = no such curve, though single readings can be large; an effect the other way counts as inactive or inconclusive. Potency is read from the fitted curve at half-maximal effect.

How did c1ccc(N2CCN(c3c4c(nc5ncnn35)CCC4)CC2)cc1 do in these assays?
ELG1 DNA repair: -27%; KB-V1 cytotox: 2.9µM*; SW480 rerep: -12%; MCF10A rerep: 2%; KB-3-1 tox: inactive

What do the screens show for `COc1ccc(-c2cc(-c3cccs3)nc3sc(C#N)c(N)c23)cc1`?
ELG1 DNA repair: inconclusive; KB-V1 cytotox: inconclusive; SW480 rerep: inconclusive; MCF10A rerep: 16µM*; KB-3-1 tox: inactive

What do the screens show for `Cc1nn(-c2ccccc2)c(Cl)c1/C=C1/C(=N)N2N=C(C(C)C)SC2=NC1=O`?
ELG1 DNA repair: -6%; KB-V1 cytotox: inactive; SW480 rerep: 2%; MCF10A rerep: 10%; KB-3-1 tox: inactive

How did CCCCCCN1C=CC(=C2C(=O)c3ccccc3C2=O)C=C1 do in these assays?
ELG1 DNA repair: inconclusive; KB-V1 cytotox: inactive; SW480 rerep: -10%; MCF10A rerep: 1%; KB-3-1 tox: inconclusive

What do the screens show for `N#CCCn1cc(C=C(C#N)C#N)c(-c2ccc(-c3ccccc3)cc2)n1`?
ELG1 DNA repair: -19%; KB-V1 cytotox: 21µM*; SW480 rerep: inconclusive; MCF10A rerep: inconclusive; KB-3-1 tox: inconclusive

What do the screens show for `COc1ccc2[nH]cc(C(=O)NCCc3ccccc3)c(=O)c2c1`?
ELG1 DNA repair: -9%; KB-V1 cytotox: inactive; SW480 rerep: -15%; MCF10A rerep: 0%; KB-3-1 tox: inactive

How did Cc1ccc(S(=O)(=O)N2CCN(S(=O)(=O)N3CCC(C)CC3)CC2)cc1C do in these assays?
ELG1 DNA repair: -2%; KB-V1 cytotox: inactive; SW480 rerep: 2%; MCF10A rerep: 18µM*; KB-3-1 tox: inactive

Results for Cc1cccc(-c2nc(CSCC(=O)NCCCN3CCOCC3)c(C)o2)c1 ?
ELG1 DNA repair: 0%; KB-V1 cytotox: inconclusive; SW480 rerep: 5%; MCF10A rerep: 17%; KB-3-1 tox: inactive

Results for COc1oc(C(=O)NC2CCCCC2)c(-c2ccc(Cl)cc2)c1S(=O)(=O)c1ccccc1 ?
KB-V1 cytotox: 4.6µM*; SW480 rerep: inconclusive; MCF10A rerep: 27%; KB-3-1 tox: inconclusive

Results for CCOc1ccc(NC(=O)CN(C)C(=O)CCCc2nc3ccccc3c(=O)[nH]2)cc1OCC ?
ELG1 DNA repair: 13%; KB-V1 cytotox: inactive; SW480 rerep: 1%; MCF10A rerep: 11%; KB-3-1 tox: inactive

How did O=C(Nc1ccc(N2CCN(C(=O)c3ccccc3)CC2)c(Cl)c1)c1ccc(Br)o1 do in these assays?
ELG1 DNA repair: 12µM*; KB-V1 cytotox: inactive; SW480 rerep: 14%; MCF10A rerep: inconclusive; KB-3-1 tox: inconclusive

What do the screens show for `COc1cccc(-n2nnc3c(=O)n(Cc4ccc(Cl)cc4)cnc32)c1`?
ELG1 DNA repair: 1%; KB-V1 cytotox: 15µM*; SW480 rerep: -7%; MCF10A rerep: 11%; KB-3-1 tox: inactive

How did CC(=O)c1ccc(N2CCN(C(=O)c3cc(-c4cccnc4)nc4ccc(Br)cc34)CC2)cc1 do in these assays?
ELG1 DNA repair: 16µM*; KB-V1 cytotox: inconclusive; SW480 rerep: 3%; MCF10A rerep: inconclusive; KB-3-1 tox: inactive

Results for Cc1nc2c(sc(=S)n2Cc2ccco2)c(=O)n1CC(=O)Nc1ccc(F)cc1 ?
ELG1 DNA repair: 12%; KB-V1 cytotox: inactive; SW480 rerep: -9%; MCF10A rerep: -1%; KB-3-1 tox: inactive

How did Cn1cc(Br)c(NC(=O)/C=C/C(=O)O)n1 do in these assays?
ELG1 DNA repair: -10%; KB-V1 cytotox: inactive; SW480 rerep: 27%; MCF10A rerep: 1%; KB-3-1 tox: inactive

Results for COc1cc2c(c(OC)c1OC)-c1ccc(OC)c(=O)cc1C(NC(=O)c1ccccc1)CC2 (stereo unspecified) ?
KB-V1 cytotox: inconclusive; SW480 rerep: 0.021µM*; MCF10A rerep: inconclusive; KB-3-1 tox: 0.0092µM*

Results for Cc1ccsc1/C=N/Nc1ncnc2nc[nH]c12 ?
ELG1 DNA repair: inconclusive; KB-V1 cytotox: inactive; SW480 rerep: -10%; MCF10A rerep: 0%; KB-3-1 tox: inactive

How did O=C(CSc1n[nH]c(-c2ccc(Cl)cc2Cl)n1)Nc1ccccn1 do in these assays?
ELG1 DNA repair: 10%; KB-V1 cytotox: 16µM*; SW480 rerep: -5%; MCF10A rerep: 2%; KB-3-1 tox: inactive

What do the screens show for `Cc1cc(COC(=O)C2N3C(=O)[C@@H](NC(=O)COc4ccccc4)[C@H]3SC2(C)C)on1` (stereo partly specified)?
ELG1 DNA repair: -10%; KB-V1 cytotox: inactive; SW480 rerep: -3%; MCF10A rerep: -6%; KB-3-1 tox: inactive

Results for CS(=O)(=O)N(Cc1ccc(C(=O)NN=C2CCCCCC2)cc1)c1ccccc1 ?
ELG1 DNA repair: -1%; KB-V1 cytotox: inactive; SW480 rerep: inconclusive; MCF10A rerep: -27%; KB-3-1 tox: inactive

Results for Cc1ccc(Sc2nc(-c3ccccc3)nnc2C(F)(F)F)cc1 ?
ELG1 DNA repair: -5%; KB-V1 cytotox: inactive; SW480 rerep: inconclusive; MCF10A rerep: 8.2µM*; KB-3-1 tox: inactive

How did COCCN(C(=O)CCC(=O)Nc1ccccn1)C(C(=O)NC(C)(C)C)c1ccc(OC)cc1 (stereo unspecified) do in these assays?
ELG1 DNA repair: -6%; KB-V1 cytotox: inactive; SW480 rerep: 9%; MCF10A rerep: 1%; KB-3-1 tox: inactive

What do the screens show for `CCOc1cc(/C=C/c2ccc3cccc([N+](=O)[O-])c3n2)cc(Cl)c1O`?
ELG1 DNA repair: 8.2µM*; KB-V1 cytotox: inactive; SW480 rerep: 16%; MCF10A rerep: 26%; KB-3-1 tox: inactive

What do the screens show for `O=c1oc(C2(O)CCCCC2)cc2ccc(-c3ccc4[nH]ccc4c3)cc12`?
ELG1 DNA repair: inconclusive; KB-V1 cytotox: inconclusive; SW480 rerep: 23%; MCF10A rerep: inconclusive; KB-3-1 tox: 0.82µM*

How did Cc1noc(C)c1C(=O)Nc1nc(-c2ccc([N+](=O)[O-])cc2)cs1 do in these assays?
ELG1 DNA repair: -12%; SW480 rerep: -10%; MCF10A rerep: inconclusive

Results for COC(=O)C1=CN(c2cc(C)cc(C)c2)C=C(C(=O)OC)C1c1ccc(OC)c(O)c1 ?
ELG1 DNA repair: -13%; KB-V1 cytotox: inconclusive; SW480 rerep: inconclusive; MCF10A rerep: 20%; KB-3-1 tox: inconclusive

Results for Fc1ccc(-c2cc3ncc4c(n3n2)-c2cc(Cl)ccc2OC4)cc1 ?
KB-V1 cytotox: inactive; KB-3-1 tox: inactive

What do the screens show for `CC(=O)c1ccc(S(=O)(=O)N(C)CC(=O)Nc2cccc(S(=O)(=O)N3CCCC3)c2)cc1`?
KB-V1 cytotox: inactive; SW480 rerep: 18%; MCF10A rerep: 18%; KB-3-1 tox: inactive

What do the screens show for `CCOC(=O)CC1COc2ccccc2N1C(=O)c1ccc(C)cc1` (stereo unspecified)?
ELG1 DNA repair: 11%; KB-V1 cytotox: 18µM*; SW480 rerep: -12%; MCF10A rerep: 4%; KB-3-1 tox: inactive
